{"source": "PubChem BioAssay AID1650", "about": "(Southern Research Specialized Biocontainment Screening …, 2009)", "note": "Entries with a potency or affinity are not part of this list. Active and inactive are the calls of the source. The rule behind the calls is not given here.", "data": [{"assay": "host cell cytotoxicity of antiviral hits, dose response, cytotoxicity control for West Nile virus antiviral project, secondary assay (AID 1650)", "settings": "Mammalian host cell viability, cytotoxicity counter-screen; series mostly up to 10 µM", "values": [{"smiles": "Cc1cc(N2CCN(C)CC2)nc2ccc(NC(=S)N3CCN(c4ccccn4)CC3)cc12", "outcome": "inactive"}, {"smiles": "CN1CCN(c2ccc(S(=O)(=O)N3CCCCC3)cc2NC(=O)c2ccc3ccccc3c2)CC1", "outcome": "inactive"}, {"smiles": "CCc1ccc(C(=O)Cn2ncc(Cl)c(Cl)c2=O)cc1", "outcome": "inactive"}, {"smiles": "CN1CCN(c2nc(Nc3cccc(C(F)(F)F)c3)nc(N3CCOCC3)n2)CC1", "outcome": "inactive"}, {"smiles": "CC(NC(=O)/C=C/c1cnc2ccccc2n1)C12CC3CC(CC(C3)C1)C2", "note": "(stereo not given)", "outcome": "inactive"}, {"smiles": "COc1cc(-c2cc3nc(C)c(C)c(=O)n3[nH]2)cc(OC)c1OC", "outcome": "inactive"}, {"smiles": "CCOc1ccc2nc(N3CCCC(C(=O)NCCCN4CC(C)CC(C)C4)C3)sc2c1", "note": "(stereo not given)", "outcome": "inactive"}, {"smiles": "COc1ccc(N2C(=O)C(C)(C)C2c2c(O)ccc3ccccc23)cc1", "note": "(stereo not given)", "outcome": "inactive"}, {"smiles": "O=[N+]([O-])c1ccc(Cl)c(/C=N/n2c(C3CCCCC3)n[nH]c2=S)c1", "outcome": "inactive"}, {"smiles": "CCOc1ccc(-c2cc(C(=O)NCCCN3CCCC3)c3ccccc3n2)cc1", "outcome": "inactive"}, {"smiles": "Cc1nn(Cc2ccc(Cl)cc2)c(C)c1NC(=O)CSc1nc2c(c(C(F)(F)F)n1)CCc1ccccc1-2", "outcome": "inactive"}, {"smiles": "Cn1c(CCN2CCCCC2)nc2cc(NC(=O)COc3ccc([N+](=O)[O-])cc3)ccc21", "outcome": "inactive"}, {"smiles": "Cc1nc([N+](=O)[O-])c(Br)n1CC(=O)c1ccc(Cl)cc1", "outcome": "inactive"}, {"smiles": "COc1cccc(C2CC(c3c(-c4ccccc4)c4cc(Cl)ccc4[nH]c3=O)=NN2S(C)(=O)=O)c1OC", "note": "(stereo not given)", "outcome": "inactive"}, {"smiles": "CN(C)CCCN(C(=O)c1ccc2c(c1)OCCO2)c1nc2ccc(Cl)cc2s1", "outcome": "inactive"}, {"smiles": "COc1cc2nc(N3CCN(C(=O)C4COc5ccccc5O4)CC3)nc(N)c2cc1OC", "note": "(stereo not given)", "outcome": "inactive"}, {"smiles": "CC1CCCC(C)N1CCCNC(=O)c1cc2c(s1)-c1ccccc1OC2", "note": "(stereo not given)", "outcome": "inactive"}, {"smiles": "CC1(C)CC(NC(=O)COc2cc3oc(=O)c4c(c3cc2Cl)CCC4)CC(C)(C)N1", "outcome": "inactive"}, {"smiles": "NS(=O)(=O)c1ccc(NC(=O)c2cc(-c3cc(Cl)ccc3O)n[nH]2)cc1", "outcome": "inactive"}, {"smiles": "O=C(Nc1ccc(-n2ccc(C(F)(F)F)n2)cc1)Nc1cccc(Cl)c1", "outcome": "inactive"}, {"smiles": "CCOC(=O)c1cc(-c2ccc(OC)cc2F)nc2c1c(C)nn2CCC#N", "outcome": "inactive"}, {"smiles": "CCn1cc(CNCc2cn(C)nc2-c2ccc(C3CCCCC3)cc2)cn1", "outcome": "inactive"}, {"smiles": "CCOC(=O)c1sc(NC(=O)Nc2ccccc2)cc1C", "outcome": "inactive"}, {"smiles": "CN(C)CCCNC(=S)N1CCN(c2nc(-c3ccccc3)cs2)CC1", "outcome": "inactive"}, {"smiles": "CC[C@H]1CC2CN3CCc4c([nH]c5c([C@H]6C[C@H]7[C@H](CC)CN(C)[C@@H](Cc8c6[nH]c6ccccc86)[C@H]7C(=O)OC)c(OC)ccc45)C(C(=O)OC)(C2)C13", "outcome": "inactive"}, {"smiles": "Cc1cccc(/C=C2/Sc3ccc(C(=O)NCCCN4CCOCC4)cc3NC2=O)c1", "outcome": "inactive"}, {"smiles": "OCCN(CCO)CC(O)COc1ccc(C23CC4CC(CC(C4)C2)C3)cc1", "note": "(stereo not given)", "outcome": "inactive"}, {"smiles": "O=C(NCCOc1ccccc1Cl)c1ncn[nH]1", "outcome": "inactive"}, {"smiles": "CCN1CCN(c2cc(C)c3cc(NC(=S)N4CCCC(C)C4)ccc3n2)CC1", "note": "(stereo not given)", "outcome": "inactive"}, {"smiles": "CCN(CC)S(=O)(=O)c1ccc(NC(=O)Cn2cnc3ccccc3c2=O)cc1", "outcome": "inactive"}, {"smiles": "O=C(CN1CCCC1)Nc1ccc(-c2nc3cc(NC(=O)CN4CCCC4)ccc3o2)cc1", "outcome": "inactive"}, {"smiles": "Cc1cc(N2CCN(C)CC2)nc2ccc(NC(=S)NCc3cccs3)cc12", "outcome": "inactive"}, {"smiles": "CC(C)c1cc(C(=O)OCC(=O)NC(=O)NCc2ccco2)c(O)c(C(C)C)c1", "outcome": "inactive"}, {"smiles": "Cc1c(Cc2ccccc2)c(NCCN(C)C)n2c(nc3ccccc32)c1C#N", "outcome": "inactive"}, {"smiles": "CCN1CCN(CCCNC(=O)c2ccc3c(Cl)c4c(nc3c2)CCCC4)CC1", "outcome": "inactive"}, {"smiles": "Cc1ccc(-n2c(O)c(C=Nc3ccc4c(c3)OCO4)c3ccccc3c2=O)cc1C", "outcome": "inactive"}, {"smiles": "C/C(N)=C(/C#N)C(=O)COC(=O)c1cc(-c2ccc(Br)cc2)nc2ccccc12", "outcome": "inactive"}, {"smiles": "O=c1[nH]c2ccc(Cl)cc2c(-c2ccccc2)c1N1CCN(CCO)CC1", "outcome": "inactive"}, {"smiles": "Nc1nonc1-n1nnc(C(=O)N/N=C/c2ccccc2Cl)c1CSc1ccccc1", "outcome": "inactive"}, {"smiles": "Cc1onc(-c2ccccc2Cl)c1C(=O)O/N=C(\\N)c1ccc([N+](=O)[O-])o1", "outcome": "inactive"}]}]}
